We go through 53 compounds from ChEMBL document CHEMBL4513216, “Probing the Open Global Health Chemical Diversity Library for Multistage-Active Starting Points for Next-Generation Antimalarials” (ACS Infect Dis, 2020).

SMILES strings stand for the structures. About 2,700 (4%) of roughly 68,000 compounds showed an effect of 50% or more. Many of the other results were omitted from the sample, so strong results are more common in it than they were.

For this experiment, the system named is Plasmodium berghei. Nature of the experiment: Screen against P. berghei liver stage (PbLuc), transformed with Luciferase, at 2uM. The class given is functional, HepG2. The note with it: tested at 2 uM.
Take `O=C(CNC(=O)C1CCCC1)NCC(O)c1ccc2ccccc2c1` (stereo not drawn): the INHIBITION is listed as 9.78%.
For the compound `O=C(CN1CC(c2nc(-c3ccco3)no2)C1)NCc1ccc(F)cc1`, the INHIBITION is 25.69%.
In the case of `Cc1ccc(OCC(=O)NC2CCN(S(C)(=O)=O)CC2)cc1`, the INHIBITION is reported as 30.88%.
On to `O=C1O[C@@H]2CN(C3CCOCC3)C[C@@H]2N1CCCc1ccc(F)cc1`, for which the INHIBITION is -23.46%.
As for `Fc1cccc(-c2nnn3c2COCC(CNCc2nccs2)C3)c1` (stereo not drawn), the INHIBITION worked out at 3.18%.
Take `CN(C)c1ncncc1NC(=O)Cc1c[nH]c2ccc(F)cc12`: the INHIBITION stood at 10.04%.
Turning to `Cc1ccc(CN2CCC3(CC2)C(=O)NCCN3CC2CC2)o1`, the INHIBITION is 8.62%.
For `c1ccc(CN2CCC(CNc3ncnc4c3CCNCC4)CC2)cc1`, the INHIBITION came to 70.58%.
Consider `COc1cc(C)nc(N2CCN(C(=O)COCC3CC3)CC2)n1`, for which the INHIBITION was 4.19%.
Consider `c1ccc(Cn2cc(CNCC3CCCN3c3cccnn3)cn2)cc1` (stereo not drawn), for which the INHIBITION was determined as 62.46%.
For the compound `Cc1nnc([C@@H]2C[C@H]3CN(C(=O)c4c(C)noc4C)C[C@H]3O2)[nH]1`, the INHIBITION worked out at 38.2%.
The same measure for `Cc1nc(CN2C[C@H]3C[C@H](C(=O)NCC4CC4)N(C)[C@H]3C2)cs1`: 55.66%; for `Cc1csc(N2CCN(Cc3cscn3)CC2C)n1` (stereo not drawn): -7.32%; for `COc1ccc(CN(C)Cn2cc(C)n(-c3cc(C)on3)c2=O)cc1`: 14.29%.
With `CCC(C)(CNC(=O)Nc1nncs1)N1CCOCC1` (stereo not drawn), the INHIBITION is -42.64%.
As for `COc1c(CNCC(O)c2ccccc2F)c(C(C)C)nn1C` (stereo not drawn), the INHIBITION is recorded as -72.31%.
As to `CN1CC2(CCN(C(=O)c3[nH]cnc3-c3ccccc3)C2)OC1=O` (stereo not drawn), the INHIBITION stood at 14.96%.
As to `Cc1cc(CNCc2c(C)nn(C)c2N2CCOCC2)no1`, the INHIBITION worked out at 65.77%.
For `COc1ccccc1Oc1ncccc1CNC(=O)C1(C)CCCNC1` (stereo not drawn), the INHIBITION was determined as 43.27%.
For `Cc1nn(Cc2ccc(C(=O)NCCCN3CCOCC3)o2)c(C)c1Cl`, the INHIBITION is given as 32.66%.
With `CCn1c(N)nc2cc(C(=O)N(C)Cc3cc(C(C)(C)C)n[nH]3)cnc21`, the INHIBITION came out at 58.17%.
Then `COc1ccc(CN2CCO[C@@H]3C[C@@H](C(=O)NC(C)C)C[C@H]32)cc1`, with 3.72%.
In the case of `CCCNC(=O)NC(=O)CN1C=Nc2ccccc2S1(=O)=O`, the INHIBITION is given as -35.65%.
Consider `O=C(c1cscn1)N1CCC2(CCN(Cc3nccs3)C2)CC1`, for which the INHIBITION was -14.66%.
As for `CC(=O)N1CCN(CC(C)(O)c2cccc(C(F)(F)F)c2)CC1` (stereo not drawn), the INHIBITION came to 1.63%.
Then `CCc1nc(C(=O)N2CCCCC2)nn1-c1ccccc1Cl`, with -41.76%; and `Cc1nc(C)n(CC(=O)N2CCc3ncc(Cl)cc3C2)n1`, with 44.9%; and `Cc1ccc(CN2CCNC(C(=O)NC3CC3)C2)cc1C` (stereo not drawn), with 2.6%.
With `CCc1nc(CN2CCCN(C(=O)c3occc3C)CC2)cs1`, the INHIBITION stood at 21.52%.
On to `NC(=O)c1cn[nH]c1C1CCCN1C(=O)c1cnccn1` (stereo not drawn), for which the INHIBITION was 39.5%.
Regarding `CC1CCN(S(=O)(=O)N2CCCC(c3cccc(C(=O)O)c3)C2)CC1` (stereo not drawn), the INHIBITION is recorded as -18.41%.
`Cc1nc(C(=O)N(C)C2CC(=O)N(Cc3ccccc3)C2=O)cs1` (stereo not drawn): the INHIBITION was found to be 50.42%.
For `CN(C)C(=O)NC1COC2(CCN(Cc3ccccc3)CC2)C1` (stereo not drawn), the INHIBITION came to 0.14%.
`CCc1ncc2c(n1)CN(CC(=O)Nc1nncs1)CC2`: the INHIBITION is recorded as 21.12%.
`Cc1nnc(CN(C)C2CCCN(Cc3noc(C4CC4)n3)C2)o1` (stereo not drawn): the INHIBITION is listed as 62.13%.
For the compound `COc1cncc(-n2ccnc2-c2ccc(C(=O)O)s2)c1`, the INHIBITION is on record as 48.58%.
The same measure for `NC(=O)C(NC(=O)CSCc1ccc(Cl)s1)c1ccccc1` (stereo not drawn): 28.04%; for `CCS(=O)(=O)N1CCc2ccc(NC(=O)Nc3cccc(C)c3)cc21`: 80.54%.
For `Cc1nnc(SCC(=O)c2cc3c(cc2Cl)NC(=O)C3)o1`, the INHIBITION worked out at 54.73%.
As to `CC1(C)CN(CC(F)(F)F)CCN1CC(=O)NC1CCCC1`, the INHIBITION is on record as 37.42%.
In the case of `CCC(CO)NCc1ccc(-c2ccccc2)o1` (stereo not drawn), the INHIBITION is 12.02%.
`CSC1(CNC(=O)NC(C)c2ccc(F)c(F)c2)CCOCC1` (stereo not drawn): the INHIBITION is given as -90.61%.
On to `Cc1ccc(S(=O)(=O)NCc2cccc(C(=O)N3CCCC3)c2)cc1F`, for which the INHIBITION stood at 47.84%.
Take `COc1ccccc1C1Cn2ccnc2CN1Cc1c[nH]nc1C` (stereo not drawn): the INHIBITION stood at -67.25%.
With `Cc1nc[nH]c1CN(Cc1ccccc1F)C1CC(C)(C)NC(C)(C)C1`, the INHIBITION was determined as 39.26%.
For the compound `O=C1CC[C@H]2CN(Cc3cccc(F)c3)CC[C@H]2N1CCc1c[nH]cn1`, the INHIBITION stood at -13.3%.
Take `Cc1ccc(CN(C)C(=O)CN2CC(n3cccn3)C2)o1`: the INHIBITION was 3%.
As to `CNC(=O)C(C)(C)NC(=O)c1cc(COc2ccccc2OC)[nH]n1`, the INHIBITION is recorded as -25.61%.
In the case of `Fc1ccc2[nH]c(C3CCCN3Cc3c[nH]cn3)nc2c1` (stereo not drawn), the INHIBITION was 19.59%.
`COCCN1CCC2(COCc3c(C)nc(N(C)C)nc32)C1` (stereo not drawn): the INHIBITION came to 54.62%.
On to `CN(C)Cc1cnc2n1CCN(C(=O)Cc1ccc(F)cc1)CC2`, for which the INHIBITION is listed as 8.41%.
For the compound `CC(C)c1nc(C2CCCN2C(=O)CCn2cncn2)no1` (stereo not drawn), the INHIBITION is reported as -15.92%.
As for `CC(c1cn2ncsc2n1)n1cc2[nH]cccc-2c1=O` (stereo not drawn), the INHIBITION was 30.09%.
